This assay has as its target T1, φW39 ΔN59 Ref (Bacteriophage phi W39).
T1 chain: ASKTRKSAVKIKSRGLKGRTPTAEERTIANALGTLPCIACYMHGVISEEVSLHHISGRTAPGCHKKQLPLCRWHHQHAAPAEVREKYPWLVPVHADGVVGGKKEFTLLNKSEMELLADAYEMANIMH
Briefly: FP; Kd value only in FIG. 6C; 15 mM Mg acetate, pH 8.5, 25 C. The following applies: tags: expressed from pET21A with NdeI start Met; label: 5'-6FAM; ssDNA. The procedure:
Ref proteins at 0.5-10,000 nM were incubated with 2 nM AJM25 71mer ssDNA or AJM25 annealed with AJG52 71mer to make a linear 71 bp dsDNA substrate in 25 mM Tris-acetate (pH 8.5), 3 mM potassium glutamate, 15 mM magnesium acetate, and 5% w/v glycerol at room temperature for 15 minutes. Fluorescence anisotropy (FA) was measured at 25° C., using a Tecan Infinite M1000 instrument with 470-nm excitation and 535-nm emission wavelengths for at least three replicates. The average FA values were plotted with one standard deviation of the mean shown as error. Prism software was used to convert FA values to the percent of DNA bound and apparent dissociation constants were determined using one-site, specific binding with Hill coefficient.
With “CAGAAGTAAGTTGGCCGCAGTGTTATCACTCATGGTTATGGCAGCACTGCATAATTCTCTTACTGTCATGC”, the binding signal is 40 fold reduction in affinity.
